VDR inhibitor: inhibitors of human vitamin D receptor; actives 0.93% (n = 400,000); VDR-SRC2-3 peptide fluorescence polarization, 2 h; AID 504847; Potency, µM, for inactives: max response, negative = inhibition, most hits filed as inhibitors; further: on the % scale 0 is the no-effect control and ±100 the full control effect
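Signal is fluorescence polarization, reporting how far test compounds block the interaction of VDR with the SRC2-3 coregulator peptide after a 2 h room-temperature incubation.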
JMJD2A Tudor inh: blocks the human JMJD2A Tudor domain. O75164. AlphaScreen JMJD2A-Tudor / H3K4me3 peptide binding. Potency, µM (top dose mostly 114 µM), without a hit: top-dose activity change, negative = inhibition, usual class: inhibitors. actives 4.4% (n = 390,000). AID 504339; further: on the % scale 0 is the no-effect control and ±100 the full control effect; nearly all actives have a fitted effect of over 50% in size
BAZ2B inh: blocks human BAZ2B; Q9UIF8; AlphaScreen BAZ2B-H3K14Ac peptide displacement; Potency, µM (doses to about 114 µM), for the others: top-dose activity change, negative = inhibition, hits mostly inhibitors; actives 4.4% (n = 360,000); further: on the % scale 0 is the no-effect control and ±100 the full control effect; nearly all actives have a fitted effect of over 60% in size
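Compounds, titrated to a top concentration of 110 uM, were incubated 30 min at room temperature with preformed BAZ2B/acetyl-K14 H3 peptide complex (50 nM each). Proximity signal was measured by AlphaScreen after 20 min with beads.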
G9a inh: inhibitors of human histone lysine methyltransferase G9a | Q96KQ7 | G9a H3K9 monomethylation, AlphaScreen, 2 h | Potency, µM (doses to about 102 µM), for inactives: top-dose activity, negative = inhibition, actives largely listed as inhibitors | actives 8.8% (n = 350,000) | AID 504332; further: on the % scale 0 is the no-effect control and ±100 the full control effect; nearly all actives have a fitted effect of over 75% in size
Target sequence (Q96KQ7 913-1193 limits assumed): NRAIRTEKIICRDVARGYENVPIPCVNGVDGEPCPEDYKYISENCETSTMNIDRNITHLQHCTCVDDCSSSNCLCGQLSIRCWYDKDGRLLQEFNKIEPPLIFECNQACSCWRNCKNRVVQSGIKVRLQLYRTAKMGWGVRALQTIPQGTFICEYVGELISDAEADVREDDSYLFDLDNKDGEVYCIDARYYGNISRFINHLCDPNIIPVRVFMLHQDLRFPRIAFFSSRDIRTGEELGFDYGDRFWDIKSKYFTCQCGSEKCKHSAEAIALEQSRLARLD
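Using a bead-based AlphaScreen, monomethylated H3K9 product from 2 h room-temperature reactions (G9a 20 nM, peptide 500 nM, SAM 20 uM) was detected with 0.5 ug/mL rabbit anti-H3K9me1 antibody.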
HP1b chromo inh: blocks HP1-beta chromodomain binding to methylated histone tails; actives 0.56% (n = 390,000); Potency, µM (highest dose often 114 µM), without a hit: at the top dose activity change, negative = inhibition, hits mostly inhibitors; AID 540317; AlphaScreen HP1-beta / biotin-H3K9me3 peptide binding; further: nearly all actives have a fitted effect of over 70% in size
Target sequence (P83916 whole entry, looked up): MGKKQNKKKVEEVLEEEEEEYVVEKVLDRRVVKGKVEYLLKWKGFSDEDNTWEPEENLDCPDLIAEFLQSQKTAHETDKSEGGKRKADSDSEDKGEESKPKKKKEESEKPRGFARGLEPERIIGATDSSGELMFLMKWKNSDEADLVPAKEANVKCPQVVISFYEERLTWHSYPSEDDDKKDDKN
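HP1-beta protein (50 nM final) preincubated 30 min at room temperature with biotinylated H3(1-18)K9me3 peptide (50 nM) in PBS pH 7.4, 0.01% Tween-20, then compound added for 30 min. AlphaScreen streptavidin donor/nickel chelate acceptor beads (10 ug/mL final), 30 min dark, luminescence read.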
PLK1 PBD inh: PLK1 (human) polo-box domain binding inhibition; P53350; Plk1 PBD binding of FITC phosphopeptide, fluorescence polarization; Potency, µM, without a hit: max response, negative = inhibition, usual class: inhibitors; actives 2.8% (n = 360,000); further: series mostly up to about 57 µM; on the % scale 0 is the no-effect control and ±100 the full control effect; nearly all actives have a fitted effect of over 65% in size
An asterisk follows results filed as active; ? = inconclusive; · = no result given; ! = not active in a repeat; [ ] = another dose, or the depositor's remark. Sampled rows, rich in hits. Any-hit rate of the full collection: about 11%. The call rests on the fitted dose curve; in most records, active means well fitted curve in the direction sought with a large enough effect; inconclusive means small, poorly fitted or top-dose-only effect, or another doubt; inactive means no such curve, though single readings can be large; an effect the other way counts as inactive or inconclusive. Potency means the concentration at half of the fitted maximal effect.

SMILES	VDR inhibitor	JMJD2A Tudor inh	BAZ2B inh	G9a inh	HP1b chromo inh	PLK1 PBD inh
Cc1cc(/C=C2/C(=O)NC(=O)N(C)C2=O)c(C)n1-c1ccccc1	9.3%	-26.7%	-12.6%	?	49.0%	3.1%
O=S(=O)(c1ccc(Cl)cc1)c1cc(Cl)c(Cl)cc1Cl	-14.3%	·	·	·	·	·
Cc1nn(C)c(C)c1-c1cccc2c1CCC(N(C)C)C2 (centres undefined)	10.8%	·	·	8.7%[59 µM]	·	·
CCOP1(=S)Oc2cc3c(cc2C(C(=O)OC)(C(F)(F)F)O1)OCO3 (centres undefined)	79.4µM*	?	-32.5%	?	?	23.8µM*
CCN(CC1CCCN(CCc2cccc(OC)c2)C1)C(=O)c1ccc(COC)o1 (centres undefined)	6.4%	-20.0%	-2.3%	27.6%	41.1%	-1.0%
O=C(O)Cc1cnc[nH]1	4.2%	7.08µM*	·	9.47µM*!	19.6%	-12.1%
C=CCN1CC[C@@]23c4c5ccc(O)c4O[C@H]2/C(=N\N=C2/CC[C@@]4(O)[C@H]6Cc7ccc(O)c8c7[C@@]4(CCN6CC=C)[C@@H]2O8)CC[C@]3(O)[C@@H]1C5	-6.3%	·	·	·	·	·
O=C1NC(=O)C(=O)C(=O)N1	3.16µM*	·	·	·	·	·
C=C1CCN([C@@H](Cc2ccccc2)C(=O)Nc2ccc(OC)cc2)S(=O)(=O)c2ccccc21	-2.2%	-35.2%	·	·	16.5%	?
Cc1ccc(C(C)C)c(OCCn2c(=O)oc3ccccc32)c1	-26.4%	60.8%	101.0%	41.0%	230.9%	-9.4%
COc1cccc(C2=CC(c3cc(Br)ccc3F)n3nnnc3N2)c1 (centres undefined)	-11.7%	-9.6%	8.0%	11.2µM*	63.7%	·
CCOP(=S)(OCC)Oc1nc(Cl)c(Cl)cc1Cl	31.6µM*	77.2%	107.5%	-3.0%[0.501 µM]	93.2%	29.9µM*
S=c1[nH]nc(Cn2c(-c3ccccn3)nc3ccccc32)n1-c1ccc2c(c1)OCCO2	9.8%	3.16µM*	-5.8%	-134.8%[59 µM]	?	-14.6%
c1cc(CNCCc2ccc3c(c2)OCO3)ccn1	-13.9%	8.91µM*	56.2µM*	23.4%[0.501 µM]	?	-14.0%
Cc1ccc(-n2c(=O)c3ccc(C(=O)NCc4ccccc4Cl)cc3n(CC(=O)Nc3cccc(Cl)c3)c2=O)cc1	3.2%	-5.3%	·	25.8%[59 µM]	60.8%	·
Nc1c([N+](=O)[O-])ccc(Oc2ccccc2)c1Cl	3.0%	·	·	·	·	·
Cc1cc(O)c(CN2CCN(c3ccccc3)CC2)cc1C	-1.0%	-16.7%	-1.0%	21.7%[12.7 µM]	34.3%	0.7%
O=C(Oc1ccccc1)N1CCC2(CC1)CN(C(c1ccccc1)c1ccccc1)C2	9.8%	·	·	0.1%[12.7 µM]	·	·
NCC[C@H](O)C(=O)N[C@H]1C[C@@H](N)[C@@H](O[C@H]2O[C@@H](CN)[C@@H](O)[C@@H](O)[C@@H]2N)[C@@H](O[C@H]2O[C@@H](CO)[C@@H](O)[C@@H]2O)[C@@H]1O	2.9%	·	·	2.9%[5.15 µM]	·	·
CC(=O)OC1CCC2(C)C3=C(CCC2C1(C)C)[C@@]1(C)CCC(C(C)CCC=C(C)C)[C@@]1(C)CC3 (some centres undefined)	?	·	·	-6.4%[2.33 µM]	·	·
CCCCCOc1ccc(C)cc1CN(CCCl)CCCl	-27.0%	-21.4%	-6.1%	·	28.8%	23.8µM*
O=[N+]([O-])C(Br)(CO)CO	5.62µM*	·	·	1.78µM*	·	·
CCC1(CC)C(=O)N(Cc2ccccc2)C(=O)N(Cc2ccccc2)C1=O	17.6%	60.4%	37.3%	22.6%	83.2%	-7.0%
CCCCC(=O)N/N=C/c1c(O)n(Cc2ccco2)c(=O)[nH]c1=O	-20.4%	?	50.1µM*	?	39.7%	-28.3%
O=c1c2ccccc2nc(/C=C/c2ccc(O)c(O)c2)n1-c1ccccc1	-21.0%	-33.6%	?	7.94µM*	-15.0%	44.7%
SMILES	VDR inhibitor	JMJD2A Tudor inh	BAZ2B inh	G9a inh	HP1b chromo inh	PLK1 PBD inh
CN1Cc2c(ccc3c2OCO3)[C@@H]2[C@@H](O)Cc3cc4c(cc3[C@@H]21)OCO4	-1.4%	·	·	21.2%[21.5 µM]	·	·
Cn1cccc1CN1CCN(C(=O)COc2ccccc2)CC1	11.9%	7.08µM*	44.7µM*	?	?	0.7%
CC1CCN(c2ccccc2NC(=O)c2cc3ccccc3o2)CC1	1.0%	29.2%	6.7%	103.5%	85.9%	-8.7%
CCOC(=O)c1cn2nc(OP(=S)(OCC)OCC)cc2nc1C	-26.7%	79.3%	76.9%	20µM*	121.8%	-19.0%
CCOC(=O)[C@]12Cc3cc(Cl)ccc3[C@H]1N(C(C)C)C(=O)c1ccccc12	·	·	·	·	·	9.47µM*
COC(=O)C(O)C(O)(CCC(C)C)C(=O)OC1C(OC)=CC23CCCN2CCc2cc4c(cc2C13)OCO4 (centres undefined)	4.4%	·	·	30.9%[59 µM]	·	·
CCOC(=O)C1CCN(/C=C2/C(=O)NC(=O)N(c3cccc(C)c3C)C2=O)CC1	1.9%	-11.7%	?	·	28.1%	-15.2%
COc1ccc(CN2CCN(C(=O)Cc3ccccc3)CC2)cc1OC	·	·	·	·	·	-7.8%
CC([C@H](O)c1ccccc1)N(C)C (some centres undefined)	8.5%	·	·	?	·	·
O=C1OC(c2cc(I)c(O)c(I)c2)(c2cc(I)c(O)c(I)c2)c2ccccc21	20µM*	·	·	7.08µM*	·	·
COC(=O)C1=C(N)Oc2cc(C)oc(=O)c2C12C(=O)Nc1ccccc12 (centres undefined)	?	?	·	15.1%	24.1%	23.8µM*
O=C1CCCCC1	7.4%	-6.9%	9.5%	15.0%[0.501 µM]	49.5%	-1.0%
O=[N+]([O-])c1ccc(N2CCCC(C(F)(F)F)C2)c2ccncc12 (centres undefined)	-23.9%	?	?	50.1µM*	?	0.4%
COCCOC(=O)C1=C(C)OC(N)=C(C(=O)OC)C12C(=O)Nc1ccccc12 (centres undefined)	-1.8%	-18.4%	-0.4%	12.9%[59 µM]	26.0%	-3.9%
